# Values without a mark were called inactive. Inconclusive results are not listed. Entries that show only a call come without a potency. Active and inactive are the calls of the source. Calls follow the shape of the dose curve; as a rule, active = well fitted curve in the direction sought with a large enough effect; inconclusive = small, poorly fitted or top-dose-only effect, or another doubt; inactive = no such curve, though single readings can be large; an effect the other way counts as inactive or inconclusive.
# Experiments:
# [1] = target: Tumor susceptibility gene 101 protein (Homo sapiens) (UniProt Q99816); experiment: qHTS Assay for Iinhibitors of HIV-1 Budding by Blocking the Interaction of PTAP/TSG101: Hit Validation (AID 651600); also: nearly all actives have a fitted effect of over 70% in size
# Outline: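 FITC-PTAP peptide (50 nM final) binding to Tsg101 binding domain (10 uM final) was measured by polarization after 20 min at r.t. with compounds, in 10 mM HEPES pH 7.5 buffer with 0.15 M NaCl and 0.01% Tween 20.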
# [2] = target: Rap guanine nucleotide exchange factor 4 (Homo sapiens) (UniProt Q8WZA2); experiment: Confirmatory qHTS for antagonist of cAMP-regulated guanine nucleotide exchange factor 4 (EPAC2) (AID 1645885); also: nearly all actives have a fitted effect of over 25% in size; also: potency is read from the fitted curve at half-maximal effect
# [3] = target: Rap guanine nucleotide exchange factor 3 (Homo sapiens) (UniProt O95398); experiment: Counterscreen qHTS for antagonist of cAMP-regulated guanine nucleotide exchange factor 3 (EPAC1) (AID 1645888);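 also: fluorescence loss as bound BODIPY-GDP is released from Rap1B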
# Outline: (§1)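 Measured: fluorescence of BODIPY-GDP bound to Rap1B, which falls as exchange proceeds. Conditions include 50 uM competing GDP, 5 and 30 min reads, and a later cAMP challenge for antagonist detection.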
# [4] = target: Rap guanine nucleotide exchange factor 3 (Homo sapiens) (UniProt O95398); experiment: Counterscreen qHTS for agonist of cAMP-regulated guanine nucleotide exchange factor 3 (EPAC1) (AID 1645889); also: nearly all actives have a fitted effect of over 40% in size; also: potency is read from the fitted curve at half-maximal effect
# Outline: as §1
# [5] = target: Cytochrome P450 3A4 (Homo sapiens) (UniProt P08684); experiment: qHTS Assay for Inhibitors and Substrates of Cytochrome P450 3A4 (AID 884); also: potency is read from the fitted curve at half-maximal effect; nearly all actives have a fitted effect of over 50% in size
# Outline: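 Luminescent readout of luciferin produced by CYP3A4 (20 nM) dealkylation of Luciferin-PPXE, 25 uM (its KM). NADPH-driven reaction ran 60 min at RT after 10 min compound preincubation; data scaled to 57 uM ketoconazole as 100% inhibition.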
# [6] = target: Cytochrome P450 3A4 (Homo sapiens) (UniProt P08684); experiment: qHTS Assay for Activators of Cytochrome P450 3A4 (AID 885); also: nearly all actives have a fitted effect of over 65% in size
# Outline: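 Human CYP3A4 dealkylates Luciferin-PPXE to luciferin, which luciferase detection converts to light. Substrate was at its KM (25uM), buffer 200mM KPO4, reaction 60 min at RT.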
# [7] = target: Ubiquitin carboxyl-terminal hydrolase 1 (Homo sapiens) (UniProt O94782); experiment: Inhibitors of USP1/UAF1: Pilot qHTS (AID 504865);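 also: rhodamine fluorescence freed from ubiquitin-rhodamine substrate followed over time; top concentration of the series differs between compounds; nearly all actives have a fitted effect of over 35% in size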
# Outline: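 Deubiquitinase activity followed as kinetic rhodamine fluorescence release from 150 nM Ub-Rho. 1 nM USP1/UAF1 with compound, after 15 min room-temperature preincubation, in HEPES pH 7.8 buffer containing TCEP, EDTA, BSA and Tween-20.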
# [8] = target: DNA dC->dU-editing enzyme APOBEC-3G (Homo sapiens) (UniProt Q9HC16); experiment: qHTS for inhibitors of Vif-A3G interactions: Validation (AID 588379)
# Outline: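 Yellow fluorescence (Ex 488, Em 500-530) of Vif-coexpressing HeLa A3G-eYFP cells, scanned by Acumen cytometer, reports blocked A3G degradation. Cells plated at 700/well overnight at 37 deg C before compound addition, then a further overnight compound incubation at 37 deg C.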
# Rap guanine nucleotide exchange factor 4 (Homo sapiens), sequence (Q8WZA2 whole entry, looked up): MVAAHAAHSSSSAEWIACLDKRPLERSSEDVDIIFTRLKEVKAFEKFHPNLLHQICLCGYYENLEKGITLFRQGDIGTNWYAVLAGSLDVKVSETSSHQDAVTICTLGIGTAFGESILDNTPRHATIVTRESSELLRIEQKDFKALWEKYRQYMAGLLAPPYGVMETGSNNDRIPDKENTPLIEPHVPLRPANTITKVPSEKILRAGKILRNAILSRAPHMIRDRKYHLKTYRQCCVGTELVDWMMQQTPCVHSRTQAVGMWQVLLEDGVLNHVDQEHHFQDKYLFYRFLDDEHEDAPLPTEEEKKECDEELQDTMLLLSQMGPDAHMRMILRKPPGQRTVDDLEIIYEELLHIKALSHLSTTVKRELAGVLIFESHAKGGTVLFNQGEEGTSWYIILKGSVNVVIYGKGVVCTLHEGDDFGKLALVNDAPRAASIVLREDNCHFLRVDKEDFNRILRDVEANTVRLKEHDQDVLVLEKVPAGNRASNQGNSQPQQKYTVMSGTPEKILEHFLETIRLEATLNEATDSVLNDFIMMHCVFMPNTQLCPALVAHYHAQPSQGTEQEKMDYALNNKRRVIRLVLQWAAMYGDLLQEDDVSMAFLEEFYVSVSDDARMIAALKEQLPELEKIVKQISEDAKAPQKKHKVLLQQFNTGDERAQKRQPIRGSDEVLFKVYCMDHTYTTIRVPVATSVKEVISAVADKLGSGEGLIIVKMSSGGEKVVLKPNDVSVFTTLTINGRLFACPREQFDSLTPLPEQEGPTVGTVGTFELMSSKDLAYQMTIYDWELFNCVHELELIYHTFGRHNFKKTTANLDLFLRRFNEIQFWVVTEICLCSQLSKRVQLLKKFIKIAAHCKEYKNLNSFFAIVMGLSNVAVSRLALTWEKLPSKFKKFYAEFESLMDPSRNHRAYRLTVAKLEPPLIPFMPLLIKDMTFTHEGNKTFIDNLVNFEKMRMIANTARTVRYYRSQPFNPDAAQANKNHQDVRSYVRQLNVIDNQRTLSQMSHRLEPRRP
# Rap guanine nucleotide exchange factor 3 (Homo sapiens), sequence (O95398 whole entry, looked up): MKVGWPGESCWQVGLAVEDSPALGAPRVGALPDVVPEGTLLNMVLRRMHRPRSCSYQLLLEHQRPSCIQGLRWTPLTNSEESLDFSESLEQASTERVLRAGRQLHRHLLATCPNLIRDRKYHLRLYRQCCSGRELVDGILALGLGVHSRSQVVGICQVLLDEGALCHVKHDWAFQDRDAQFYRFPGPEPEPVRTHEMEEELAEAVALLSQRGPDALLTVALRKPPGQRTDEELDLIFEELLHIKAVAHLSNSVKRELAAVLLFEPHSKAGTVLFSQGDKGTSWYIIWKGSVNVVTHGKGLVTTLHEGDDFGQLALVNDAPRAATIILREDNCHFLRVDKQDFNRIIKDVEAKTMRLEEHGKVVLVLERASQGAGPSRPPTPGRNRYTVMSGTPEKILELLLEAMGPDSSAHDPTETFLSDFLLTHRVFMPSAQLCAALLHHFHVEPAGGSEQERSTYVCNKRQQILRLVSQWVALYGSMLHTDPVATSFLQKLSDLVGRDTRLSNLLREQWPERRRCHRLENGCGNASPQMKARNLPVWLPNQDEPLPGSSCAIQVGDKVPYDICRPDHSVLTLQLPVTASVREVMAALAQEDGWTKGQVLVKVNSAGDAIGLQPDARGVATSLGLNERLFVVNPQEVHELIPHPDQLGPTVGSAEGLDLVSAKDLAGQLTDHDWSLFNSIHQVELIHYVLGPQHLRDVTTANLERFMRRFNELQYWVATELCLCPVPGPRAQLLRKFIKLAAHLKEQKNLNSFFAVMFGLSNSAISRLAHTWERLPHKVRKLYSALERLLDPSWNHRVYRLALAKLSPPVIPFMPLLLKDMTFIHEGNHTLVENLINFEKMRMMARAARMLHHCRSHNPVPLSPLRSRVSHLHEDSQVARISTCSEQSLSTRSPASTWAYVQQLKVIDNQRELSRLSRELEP
# Tumor susceptibility gene 101 protein (Homo sapiens), sequence (Q99816 whole entry, looked up, the tested form may be a part): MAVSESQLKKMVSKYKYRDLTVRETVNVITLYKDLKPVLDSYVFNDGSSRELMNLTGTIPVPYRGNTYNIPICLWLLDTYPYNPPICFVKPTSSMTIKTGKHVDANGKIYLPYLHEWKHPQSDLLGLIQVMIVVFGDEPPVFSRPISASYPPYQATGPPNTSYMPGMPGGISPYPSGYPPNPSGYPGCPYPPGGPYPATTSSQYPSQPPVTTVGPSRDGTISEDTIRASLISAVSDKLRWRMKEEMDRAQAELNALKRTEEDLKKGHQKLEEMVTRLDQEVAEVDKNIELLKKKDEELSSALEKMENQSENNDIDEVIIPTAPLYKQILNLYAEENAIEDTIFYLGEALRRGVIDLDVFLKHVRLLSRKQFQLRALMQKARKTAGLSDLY
# Cytochrome P450 3A4 (Homo sapiens), sequence (P08684 whole entry, looked up): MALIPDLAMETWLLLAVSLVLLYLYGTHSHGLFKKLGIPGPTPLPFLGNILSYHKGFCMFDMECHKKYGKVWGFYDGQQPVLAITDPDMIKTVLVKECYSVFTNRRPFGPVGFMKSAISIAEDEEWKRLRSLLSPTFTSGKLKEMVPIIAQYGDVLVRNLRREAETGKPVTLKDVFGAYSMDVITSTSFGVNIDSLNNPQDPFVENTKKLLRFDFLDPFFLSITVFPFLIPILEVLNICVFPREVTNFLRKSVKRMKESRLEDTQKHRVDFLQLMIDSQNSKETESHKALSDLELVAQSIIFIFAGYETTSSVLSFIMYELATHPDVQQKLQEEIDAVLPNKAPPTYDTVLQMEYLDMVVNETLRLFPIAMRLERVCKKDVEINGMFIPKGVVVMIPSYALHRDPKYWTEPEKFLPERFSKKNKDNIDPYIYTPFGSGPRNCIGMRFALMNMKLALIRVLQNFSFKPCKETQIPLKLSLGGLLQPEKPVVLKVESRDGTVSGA
# DNA dC->dU-editing enzyme APOBEC-3G (Homo sapiens), sequence (Q9HC16 whole entry, looked up): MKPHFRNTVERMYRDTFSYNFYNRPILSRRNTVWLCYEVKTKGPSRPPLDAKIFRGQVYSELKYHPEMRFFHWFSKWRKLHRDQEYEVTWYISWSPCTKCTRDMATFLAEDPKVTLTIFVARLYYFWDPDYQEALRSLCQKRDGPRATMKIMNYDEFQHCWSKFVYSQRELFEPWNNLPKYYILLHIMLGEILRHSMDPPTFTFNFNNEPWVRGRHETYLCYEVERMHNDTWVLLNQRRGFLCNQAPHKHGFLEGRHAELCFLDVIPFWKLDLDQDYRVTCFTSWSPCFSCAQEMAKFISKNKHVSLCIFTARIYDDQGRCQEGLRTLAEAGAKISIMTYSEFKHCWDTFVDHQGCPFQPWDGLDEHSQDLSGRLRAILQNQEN
# Ubiquitin carboxyl-terminal hydrolase 1 (Homo sapiens), sequence (O94782 whole entry, looked up): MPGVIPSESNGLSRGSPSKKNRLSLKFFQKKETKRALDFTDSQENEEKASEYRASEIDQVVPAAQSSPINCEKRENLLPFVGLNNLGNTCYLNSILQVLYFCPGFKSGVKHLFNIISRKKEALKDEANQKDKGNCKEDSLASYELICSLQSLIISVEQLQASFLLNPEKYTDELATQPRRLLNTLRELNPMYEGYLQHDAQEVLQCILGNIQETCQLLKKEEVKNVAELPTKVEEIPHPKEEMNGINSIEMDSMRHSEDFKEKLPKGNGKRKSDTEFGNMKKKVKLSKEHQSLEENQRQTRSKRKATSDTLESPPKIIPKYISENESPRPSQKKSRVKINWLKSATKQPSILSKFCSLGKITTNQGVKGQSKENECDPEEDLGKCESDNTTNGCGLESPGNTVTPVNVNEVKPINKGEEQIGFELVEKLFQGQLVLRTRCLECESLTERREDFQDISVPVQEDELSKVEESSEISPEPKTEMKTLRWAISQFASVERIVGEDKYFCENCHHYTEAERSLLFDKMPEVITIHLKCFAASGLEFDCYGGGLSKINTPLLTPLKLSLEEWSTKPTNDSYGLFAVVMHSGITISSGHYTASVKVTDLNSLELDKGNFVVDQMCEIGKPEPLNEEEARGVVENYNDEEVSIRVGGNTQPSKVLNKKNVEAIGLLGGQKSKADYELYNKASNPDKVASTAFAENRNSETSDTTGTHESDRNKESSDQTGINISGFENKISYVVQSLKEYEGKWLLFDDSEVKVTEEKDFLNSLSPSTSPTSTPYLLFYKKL
compound,measurement,setting,value
CCN(CC)c1ccc(/C=C/C(=O)c2ccc(Br)cc2)cc1,Potency,[1],inactive
same,Potency,[2],inactive
same,"activity change, negative = inhibition",[3],192% [at 30.8 µM]
same,Potency,[4],14.1 µM (active)
Cc1cccc(N2CCCC2=Nc2ccc(Br)cc2C#N)c1,Potency,[3],inactive
same,Potency,[4],inactive
CCOC(=O)C1CN(S(=O)(=O)c2ccc(C)cc2)c2ccccc2O1 (stereo not given),Potency,[3],inactive
Cc1cc2ccccn2c1C(=O)c1ccccc1Br,Potency,[2],inactive
same,Potency,[3],inactive
same,Potency,[4],25.1 µM (active)
CC(NC1=CC(=O)c2cccnc2C1=O)C(O)c1ccccc1 (stereo not given),Potency,[2],inactive
same,Potency,[3],inactive
O=C(NCc1ccc(OC(F)(F)F)cc1)c1cccc2c1C(=O)c1ccc(N3CCCC3)cc1S2(=O)=O,Potency,[2],inactive
same,activation,[4],20% [at 30.8 µM]
Cc1c(CCC(=O)O)c(=O)oc2c(C)c3occ(-c4ccc(Br)cc4)c3cc12,Potency,[2],inactive
same,Potency,[3],inactive
same,Potency,[4],inactive
COc1cc(C2CC(=O)Oc3cc(C)c(Cl)c(C)c32)cc(OC)c1OC (stereo not given),"activity change, negative = inhibition",[3],-10.7% [at 30.8 µM]
same,activation,[4],28.3% [at 30.8 µM]
COc1ccc(/C=C/C(=O)c2cccs2)c(OC)c1,Potency,[5],6.31 µM (active)
same,outcome,[6],inactive
same,Potency,[7],inactive
same,outcome,[8],inactive
same,Potency,[2],inactive
CCOC(=O)c1c(-c2ccccc2)oc2ccc(O)cc12,Potency,[3],inactive
CN1c2ccsc2/C(=N/Nc2ccccc2)CS1(=O)=O,Potency,[3],inactive
COc1ccc(/C=N/n2cnc3c([nH]c4ccc(F)cc43)c2=O)cc1CN1CCCC1,Potency,[4],inactive
CN(C)/C=C/c1onc(-c2c(Cl)cccc2Cl)c1C#N,Potency,[3],inactive
same,Potency,[4],inactive
Oc1ccc(/C(Cc2ccccn2)=N\Nc2ccccc2)c(O)c1,Potency,[3],inactive
Oc1ccccc1Cc1c(O)ccc2ccccc12,Potency,[3],inactive
Clc1ccc(C2Nc3cccc4cccc(c34)N2)c(Cl)c1,Potency,[3],inactive
Cc1ccnc(NCc2cccc3ccccc23)c1,Potency,[2],inactive
same,Potency,[3],inactive
same,Potency,[4],inactive
S=C(Nc1ccc2nsnc2c1)NC1CCCCC1,Potency,[2],inactive
same,Potency,[3],inactive
COc1cc(C)nc(N2CCCC(C(=O)Nc3cc(Cl)ccc3OC)C2)n1 (stereo not given),Potency,[3],inactive
CCCN1CC=C2C(C#N)=C(N)C(C#N)(C#N)C(c3cccc(OC)c3OC)C2C1 (stereo not given),Potency,[2],12 µM (active)
same,Potency,[3],inactive
CN1/C(=C\C=C2/C(=O)Oc3ccccc3C2=O)C(C)(C)c2ccccc21,Potency,[1],inactive
same,Potency,[2],inactive
same,Potency,[4],20 µM (active)
O=C(CC1Sc2ccccc2NC1=O)OCc1cc(=O)oc2cc(O)ccc12 (stereo not given),Potency,[2],inactive
same,Potency,[4],inactive
CC1=CC2=NC(=O)/C(=C/c3coc4ccccc4c3=O)C(=N)N2O1,Potency,[2],75.7 µM (active)
same,Potency,[3],inactive
same,Potency,[4],39.8 µM (active)
COc1cccc(CNc2cccc3cccnc23)c1O,Potency,[2],inactive
same,Potency,[3],inactive
O=S(=O)(c1ccccc1)c1nc(Nc2cccc(O)c2)sc1Cl,Potency,[2],inactive
same,Potency,[3],inactive
O=c1cc(Cl)c(-c2ccccc2)nn1Cc1ccc(Cl)cc1,Potency,[3],inactive
O=C(COc1ccc(Cl)cc1Cl)NNC(=S)NCc1ccco1,Potency,[3],inactive
CCN(CC)c1ccc(C=C2SC(=S)NC2=O)cc1,Potency,[2],84.9 µM (active)
same,Potency,[3],inactive
COc1ccc(-c2n[nH]c(C)c2-c2ccccc2OC)c(O)c1,Potency,[3],inactive
same,Potency,[4],inactive
OC[C@@H]1[C@@H](c2ccccc2)C(c2ccccc2)=NN1c1ccccc1,Potency,[3],inactive
COc1cccc(C2=NN(C(=O)c3ccco3)C(c3ccco3)C2)c1 (stereo not given),Potency,[2],inactive
same,Potency,[3],inactive
same,Potency,[4],inactive
O=S(=O)(c1ccc2[nH]c3c(c2c1)CCCC3)N1CCCCC1,Potency,[2],inactive
same,Potency,[3],inactive
Cc1ccc2oc(=O)n(Cc3ccc(OC(C)C)cc3)c2c1,Potency,[3],inactive
COc1ccccc1Oc1nc(-c2cccnc2)nc2ccccc12,Potency,[2],67.5 µM (active)
same,Potency,[3],inactive
O=C1OC(c2ccccc2)(c2ccc(O)cc2)c2ccccc21 (stereo not given),"activity change, negative = inhibition",[3],-9.22% [at 30.8 µM]
CC1CCCN(C(=O)c2ccc(-c3ccccc3Cl)o2)C1 (stereo not given),Potency,[2],inactive
same,Potency,[3],inactive
